Assay [1] can be described thus: resazurin metabolic signal in HepG2 cells – cell-based, resazurin fluorescence, 24 h, PK04 Diversity Set, profiling panel (AID 1172). The following applies: HepG2 viability, higher = more signal. (In general: The colour change of resazurin is a common sign of viable cells or microbes.)
Assay [2] in a line: budding yeast growth changes without added modifier – OD600, strain BY4716, 24 h, basal condition, primary screen (AID 1173). The following applies: S. cerevisiae BY4716 growth, OD600, 24 h; higher = more signal, called active from +8 up or from −8 down.
The nature of assay [3]: viability profiling in MM1S myeloma cells – cell-based, resazurin fluorescence, basal, 24 h, PK04 Diversity Set, profiling panel (AID 1174).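 Further: MM1S multiple myeloma cell line.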 The following applies: higher = more signal, called active from +8 up or from −8 down.
The target of assay [4] is Dihydroorotate dehydrogenase (quinone), mitochondrial (Plasmodium falciparum (isolate 3D7)) (UniProt Q08210). The experiment in a line: inhibition of P. falciparum DHODH – biochemical, C-terminal His tag, absorbance 600 nm, primary screen (AID 1175).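 Further: recombinant parasite enzyme with a five histidine tag at its C terminus.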 Particulars: PfDHODH enzyme, DCIP absorbance 600 nm; higher = more signal, called active from +8 up or from −8 down.
Sequence of Dihydroorotate dehydrogenase (quinone), mitochondrial (Plasmodium falciparum (isolate 3D7)) (Q08210 whole entry, looked up): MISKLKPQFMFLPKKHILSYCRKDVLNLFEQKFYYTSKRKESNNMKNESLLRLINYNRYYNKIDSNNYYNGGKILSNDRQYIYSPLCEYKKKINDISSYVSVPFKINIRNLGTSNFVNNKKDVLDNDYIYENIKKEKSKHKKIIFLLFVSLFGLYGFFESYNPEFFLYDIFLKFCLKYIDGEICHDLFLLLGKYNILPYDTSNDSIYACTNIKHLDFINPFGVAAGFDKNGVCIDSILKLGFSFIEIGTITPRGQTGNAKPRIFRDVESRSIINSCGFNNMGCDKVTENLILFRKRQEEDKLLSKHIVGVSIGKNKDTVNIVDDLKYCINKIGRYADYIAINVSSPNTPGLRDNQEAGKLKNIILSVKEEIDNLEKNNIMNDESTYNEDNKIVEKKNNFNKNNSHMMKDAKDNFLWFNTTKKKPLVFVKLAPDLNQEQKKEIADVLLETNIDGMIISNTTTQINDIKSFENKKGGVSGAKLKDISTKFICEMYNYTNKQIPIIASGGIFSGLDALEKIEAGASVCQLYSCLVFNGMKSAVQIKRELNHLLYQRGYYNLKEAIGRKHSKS
A short description of assay [5]: inhibition of PAO1 biofilm formation – strain PAO1, LB-PBS medium, absorbance 600 nm, primary screen (AID 1176). The following applies: P. aeruginosa PAO1 growth/biofilm, A600, 12 h; higher = more signal.
The nature of assay [6]: growth modulation of vineyard yeast isolate – strain RM11-1a, OD600, basal, 24 h, primary screen (AID 1177).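 Further: cultures grown under basal conditions with no added stressor.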 The following applies: S. cerevisiae RM11-1a growth, OD600, 24 h; higher = more signal, called active from +8 up or from −8 down.
Assay [7] in a line: growth of efflux-deficient E. coli DRC39 – strain DRC39, OD650, 24 h, E. coli filamentation inducers, primary screen (AID 1178).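 Further: growth measured as culture turbidity by optical density at 650 nm.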 The following applies: E. coli DRC39 acrAB, higher = more signal, called active from +8 up or from −8 down.
Assay [8] is described as follows: growth of efflux-deficient E. coli DRC39 – strain DRC39, OD650, 48 h, E. coli filamentation inducers, primary screen (AID 1179).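 Further: screen aims at cell division blockers that make cells filament.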 The following applies: E. coli DRC39 delta-acrAB growth, higher = more signal, called active from +8 up or from −8 down.
Assay [9] is described as follows: viability profiling in RPMI8226 myeloma cells – cell-based, resazurin fluorescence, basal, 24 h, PK04 Diversity Set, profiling panel (AID 1180).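 Further: RPMI8826 multiple myeloma cell line at 5000 cells per well.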 The following applies: higher = more signal.
In assay [10] the target is E3 ubiquitin-protein ligase XIAP (Homo sapiens) (UniProt P98170). The assay can be described thus: small molecules binding XIAP protein – biophysical, small-molecule microarray, fluorescence 635 nm, primary screen (AID 1181).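 Further: score merges 667 nm emission and signal to noise over triplicate slides.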 The following applies: higher = more signal.
Sequence of E3 ubiquitin-protein ligase XIAP (Homo sapiens) (P98170 whole entry, looked up, the tested form may be a part): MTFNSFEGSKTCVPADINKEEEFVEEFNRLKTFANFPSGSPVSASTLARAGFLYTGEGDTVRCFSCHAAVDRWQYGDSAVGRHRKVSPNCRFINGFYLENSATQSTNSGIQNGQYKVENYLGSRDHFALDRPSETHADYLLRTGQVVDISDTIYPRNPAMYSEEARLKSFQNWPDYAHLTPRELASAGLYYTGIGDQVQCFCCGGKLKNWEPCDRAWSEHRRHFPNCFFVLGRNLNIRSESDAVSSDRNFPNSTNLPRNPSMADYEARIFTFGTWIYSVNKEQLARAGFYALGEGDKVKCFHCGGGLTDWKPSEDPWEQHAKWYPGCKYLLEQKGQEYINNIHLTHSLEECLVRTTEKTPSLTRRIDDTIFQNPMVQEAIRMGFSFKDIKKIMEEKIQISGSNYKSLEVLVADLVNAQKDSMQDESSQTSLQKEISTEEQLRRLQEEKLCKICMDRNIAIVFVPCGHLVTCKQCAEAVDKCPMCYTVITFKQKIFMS
The test system of assay [11] is XIP peptide (Xip251-270) binding. The experiment in a line: XIP fragment 251-270 binding compounds – biochemical, small-molecule microarray, fluorescence 635/667 nm, 0.1 µg/mL protein, primary screen (AID 1182). The following applies: fluorescent protein binding, 635 nm, higher = more signal, called active from +8 up or from −8 down.
For a further assay, the system named is XIP peptide (Xip251-270). The experiment in a line: compounds binding XIP fragment 251-270 – biochemical, small-molecule microarray, fluorescence 635/667 nm, 0.5 µg/mL protein, primary screen (AID 1183). Particulars: fluorescence 635 nm, higher = more signal.
The nature of assay [12]: blood-stage malaria parasite viability loss – strain 3D7, DAPI fluorescence, 100 nL, primary screen (AID 1184).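 Further: parasites grown inside human red blood cells in medium with human serum.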 Particulars: P. falciparum 3D7 growth, 3 d, higher = more signal.
Assay [13] deals with Homeobox protein Hox-A13 (Mus musculus) (UniProt Q62424). The experiment in a line: disruptors of Hoxa13 oligonucleotide interaction – biochemical, fluorescence polarization, labeled oligonucleotide, primary screen (AID 1185). The following applies: Hoxa13:DNA binding, 15 min, higher = more signal, called active from +8 up or from −8 down. Background: In fluorescence polarisation assays a small probe gives low polarisation when free and higher when bound to something large.
Sequence of Homeobox protein Hox-A13 (Mus musculus) (Q62424 whole entry, looked up): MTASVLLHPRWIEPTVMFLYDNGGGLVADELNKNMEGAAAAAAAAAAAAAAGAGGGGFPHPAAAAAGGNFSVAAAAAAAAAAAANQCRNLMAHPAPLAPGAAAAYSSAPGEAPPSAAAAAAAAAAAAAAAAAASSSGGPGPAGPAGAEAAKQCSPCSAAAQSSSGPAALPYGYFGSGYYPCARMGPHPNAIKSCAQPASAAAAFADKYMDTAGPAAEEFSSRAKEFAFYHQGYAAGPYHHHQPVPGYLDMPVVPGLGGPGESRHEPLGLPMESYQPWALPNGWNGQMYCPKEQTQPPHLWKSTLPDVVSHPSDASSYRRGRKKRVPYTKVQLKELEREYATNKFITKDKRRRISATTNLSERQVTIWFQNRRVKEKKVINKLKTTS

A short description of assay [14]: blockers of DNA damage checkpoint Chk1 activation – imaging, HeLa, hydroxyurea, phospho-Chk1 antibody, percent positive cells, primary screen (AID 1186). The following applies: hydroxyurea-induced phospho-Chk1 immunofluorescence imaging, higher = more signal.
A short description of assay [15]: blockers of DNA damage checkpoint Chk1 activation – imaging, HeLa, hydroxyurea, phospho-Chk1 nuclear intensity, primary screen (AID 1187). Particulars: hydroxyurea-induced phospho-Chk1 immunofluorescence imaging, higher = more signal.

Molecules are shown by their SMILES. Calls of active or inactive are those of the source. Unless noted, how the calls were made is not given here.

With `C=CC[C@@]1(C(=O)OC)N=C(c2ccc(OCCCO)cc2)O[C@@H]1c1ccccc1N=[N+]=[N-]`, the z-score is -0.0361 in assay [1]; -1.28 (inactive) in [2]; -0.768 (inactive) in assay [3]; -0.043 (inactive) in [5]; 1.72 (inactive) in assay [6]; 0.906 (inactive) in assay [7]. Further, the z-score is -1.05 (inactive) in [8]; -0.937 in assay [9]; -2.27 in assay [12]; -3.81 (inactive) in assay [13]; -0.312 (inactive) in [14]; 0.0948 (inactive) in [15]. Also, the composite z-score in assay [4] was 1.09 (inactive); in [10] it was 0.0142; in assay [11], 0.741 (inactive); in the assay on XIP peptide (Xip251-270) it was 0.852.

On to `Cc1ccc(S[C@]2(C(=O)NCc3ccccc3)CC(=O)N(Cc3ccccc3C(F)(F)F)[C@@H]2c2ccc(CO)cc2)cc1`, for which the z-score in assay [1] was -0.704; in assay [2], -0.359 (inactive); in assay [3], 0.103 (inactive); in assay [5] it was 0.416 (inactive); in [6], -1.38 (inactive); in [7], 0.57 (inactive). The z-score in assay [8] was 1.46 (inactive); in assay [9], -0.307; in assay [12], 0.78; in assay [13], 0.0133 (inactive); in assay [14], -0.51 (inactive); in assay [15] it was -0.393 (inactive). In addition, the composite z-score was -1.27 (inactive) in assay [4], 0.109 in assay [10], 0.903 (inactive) in assay [11] and 0.599 in the assay with XIP peptide (Xip251-270).

Take `COc1ccc(C(=O)Nc2cccc(CN3C(=O)[C@@]4(O[C@@H](CC(=O)N5CCC[C@H]5CO)[C@H]([Si](C)(C)c5ccc(OC)cc5)[C@H]4C)c4ccccc43)c2)cc1`: the z-score in assay [1] was -0.429; in [2], -0.0739 (inactive); in assay [3], -1.17 (inactive); in assay [5], 1.03 (inactive); in assay [6] it was 0.844 (inactive); in assay [7], 0.603 (inactive). For the same compound, the z-score was 0.274 (inactive) in [8]; -1.25 in assay [9]; -2.16 in assay [12]; -2.8 (inactive) in assay [13]; -0.142 (inactive) in [14]; 0.071 (inactive) in assay [15]. For the same compound, the composite z-score was -5.69 (inactive) in assay [4], 0.147 in [10], 0.802 (inactive) in assay [11] and 0.639 in the assay with XIP peptide (Xip251-270).

As for `CCOC(=O)C[C@H]1[C@H](OC(=O)c2ccccc2-c2ccccc2)[C@@H](NC(=O)C2CCCCC2)c2cc(OCCCO)ccc2N1C(=O)c1ccc2ccccc2n1`, the z-score was -0.872 in assay [1]; 0.818 (inactive) in assay [2]; -0.0667 (inactive) in assay [3]; -0.177 (inactive) in [5]; 0.743 (inactive) in [6]; -0.53 (inactive) in [7]. For the same compound, the z-score in [8] is -0.12 (inactive); in assay [9], 0.131; in assay [12], 0.433; in assay [13], -3.33 (inactive); in [14], 0.0664 (inactive); in [15] it was -0.108 (inactive). Besides, the composite z-score in assay [4] is 0.338 (inactive); in assay [10], -0.0351; in assay [11], 0.181 (inactive); in the assay on XIP peptide (Xip251-270) it was 0.727.

In the case of `C[C@]1(C(=O)O)c2ccccc2C(=O)N(Cc2cc(F)cc(C(F)(F)F)c2)[C@H]1c1ccc(CO)cc1`, the z-score in [1] is 0.646; in assay [2], -1.43 (inactive); in assay [3], 0.449 (inactive); in assay [5], 1.01 (inactive); in assay [6] it was -1.33 (inactive); in [7], 0.434 (inactive). Moreover, the z-score is -0.808 (inactive) in assay [8]; 1.4 in assay [9]; 0.832 in assay [12]; -1.83 (inactive) in assay [13]; 0.117 (inactive) in assay [14]; 0.239 (inactive) in assay [15]. Besides, the composite z-score was -0.215 (inactive) in [4], -0.167 in assay [10], 0.342 (inactive) in assay [11] and 0.778 in the assay with XIP peptide (Xip251-270).

On to `CN(C)CCCCNC(=O)[C@H]1C[C@H]2C(=O)N3CCC[C@H]3C(=O)N2[C@H]1c1cccc(OCCO)c1`, for which the z-score in assay [1] is -0.0329; in assay [2], 0.949 (inactive); in assay [3] it was 0.299 (inactive); in [5], 0.202 (inactive); in [6] it was 1.76 (inactive); in assay [7] it was -0.0332 (inactive). Moreover, the z-score in assay [8] was -0.536 (inactive); in assay [9], -0.116; in assay [12], 0.0172; in assay [13] it was -3.86 (inactive); in [14], -0.322 (inactive); in assay [15], 0.0695 (inactive). The composite z-score in assay [4] was 0.483 (inactive); in assay [10] it was 0.906; in assay [11] it was 0.683 (inactive); with XIP peptide (Xip251-270), 0.629.

On to `O=C1C[C@]2(c3ccc([N+](=O)[O-])cc3)C(=O)N(C3CC3)c3cc(CO)ccc3[C@H]2N1C1CCCCC1`, for which the z-score in [1] was 0.277; in assay [2], 0.462 (inactive); in [3] it was -0.0174 (inactive); in [5], 0.475 (inactive); in assay [6], 0.3 (inactive); in [7], 0.0977 (inactive). Further, the z-score was 0.284 (inactive) in assay [8]; -0.34 in assay [9]; 1.47 in [12]; -1.16 (inactive) in assay [13]; -0.214 (inactive) in assay [14]; -0.771 (inactive) in [15]. Moreover, the composite z-score in assay [4] was -3.75 (inactive); in assay [10], -0.0286; in assay [11], -0.217 (inactive); in the assay with XIP peptide (Xip251-270) it was 0.205.

`C=C(CCCC)/C(=C/C[C@H](OC(=O)c1ccncc1)c1cccc(OCCO)c1)c1cnc2ccccc2c1`: the z-score in [1] was -0.0769; in assay [2], 0.527 (inactive); in assay [3], -0.737 (inactive); in assay [5] it was 0.236 (inactive); in assay [6], -0.364 (inactive); in [7], -0.566 (inactive). For the same compound, the z-score in assay [8] is -0.635 (inactive); in assay [9], -0.82; in assay [12], -2.97; in assay [13], -3.75 (inactive); in assay [14] it was 0.218 (inactive); in assay [15], 0.367 (inactive). For the same compound, the composite z-score is -2.67 (inactive) in assay [4], 0.291 in assay [10], 0.867 (inactive) in assay [11] and 0.654 in the assay on XIP peptide (Xip251-270).

For `COc1cc(CO)cc(I)c1O[C@H]1C=C(C(=O)NCCO)C[C@@H]2O[C@H]12`, the z-score in assay [1] was -0.876; in assay [2], -11.2 (active); in assay [3], -0.0563 (inactive); in assay [5], -0.0339 (inactive); in assay [6], 1.69 (inactive); in [7], -0.364 (inactive). Moreover, the z-score in [8] is -0.475 (inactive); in [9] it was -0.408; in [12], -1.41; in assay [13], -7.29 (inactive); in assay [14], 0.552 (inactive); in [15], 0.361 (inactive). The composite z-score was -1.32 (inactive) in assay [4], 0.305 in [10], 0.28 (inactive) in [11] and 0.347 in the assay on XIP peptide (Xip251-270).

For the origin of these results see PubChem BioAssay.
